# Measurements reported in PubChem BioAssay AID430 (Sanford-Burnham Center for Chemical Genomics, 2006).
# Screen size: about 63,000 compounds; about 1,100 (1.7%) were called active. This excerpt belongs to a sample that is enriched for actives. Results with a measured potency or affinity are listed apart. Values without a mark were called inactive. Cut-off read from the data, not from the text of the source: active = cytotoxicity above about 50%; inactive = the rest.
# Experiment: cytotoxicity in HPDE-C7 cells, cell-based, fluorescence, HTS (AID 430);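 note: cells exposed to compound for 48 hours before viability readout; 0% = vehicle and 100% = reference cytotoxic drug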
# Details: HPDE-C7 pancreatic duct cells viability, at 10 µM, active compounds read high
row,Compound,cytotoxicity
1,CCOC(=O)c1sc(NC(=O)CSc2nnnn2-c2ccccc2)nc1C,-4.9%
2,CCn1c(N2CCC(Cc3ccccc3)CC2)nc2c1c(=O)[nH]c(=O)n2C,-25.9%
3,COc1ccccc1NC(=O)c1nc[nH]c1C(=O)Nc1ccccc1OC,17%
4,CCCn1c(NC(=O)c2ccccc2)nc2ccccc21,-20.2%
5,COc1cccc(Oc2nnnn2-c2ccccc2)c1,-23%
6,Nc1c(C(=O)NCCN2CCOCC2)c2nc3ccccc3nc2n1CCc1ccccc1,7.5%
7,CC1CCN(C(=O)CSc2nc(N)c3c4c(sc3n2)CN(C)CC4)CC1,5.8%
8,O=C(Nc1ccc2c(c1)OCO2)C(c1ccccc1)N1CCCCC1 (stereo unspecified),-14%
9,CCOc1ccc(N2C(=O)C3CCCN3C2=O)cc1 (stereo unspecified),3.6%
10,CCCCN(C(=O)NC(=O)Nc1ccccc1OC)S(C)(=O)=O,-3.1%
11,O=C(CSc1nnnn1C1CCCC1)N1CCN(C(=O)c2ccco2)CC1,-11.8%
12,NC1=NC2(CCN(Cc3ccccc3)CC2)n2c(nc3ccccc32)N1,0.8%
13,Cc1ccc2cc(CN(Cc3cccs3)C(=O)c3ccco3)c3nnnn3c2c1C,22.1%
14,O=c1oc2ccccc2n1CSc1nc2ccccc2s1,-4%
15,COc1ccc(-n2c(Cc3cccn3C)nnc2SCC(=O)NCc2ccco2)cc1,-5%
16,O=C(c1cccc(COc2ccc(Cl)cc2Cl)c1)N1CCN(c2ccccn2)CC1,77.5% (active)
17,CCOC(=O)c1ccc(NC(=O)CSc2nc3c(c(=O)n2CC)SC(C)C3)cc1 (stereo unspecified),55.3% (active)
18,COc1cc(OC)cc(-n2nnnc2SCC(=O)N2CCCC2)c1,-7.2%
19,CC(C)C1Cc2c(sc3c2c(=O)n(Cc2ccccc2)c2nncn32)CO1 (stereo unspecified),7.1%
20,O=C(COc1ccccc1)Nc1nc2ccccc2[nH]1,-9.3%
21,CCOc1ccc(C(=O)NCC2CCCO2)cc1 (stereo unspecified),1.4%
22,COc1cccc(C2=CC(c3ccc(OC)c(OC)c3OC)n3nnnc3N2)c1 (stereo unspecified),-3.9%
23,CS(=O)(=O)N(CC(=O)NCc1ccco1)Cc1ccc(Cl)cc1,-9.3%
24,CC(C)Cn1c(CN(C)Cc2ccccc2)nc2c1c(=O)n(C)c(=O)n2C,-6.6%
25,CC(=O)c1c(C)cc(C)c(CSc2nc(C)cc(=O)[nH]2)c1C,51.3% (active)
26,COc1ccc(OC)c(NC(=O)c2nnn(Cc3ccc(Br)cc3F)c2N)c1,18.8%

row,Compound,cytotoxicity
1,ONC(=Nc1ccccc1)C(=Nc1ccccc1)NO,0.4%
2,S=C1SCN(CCN2CCOCC2)CN1Cc1ccccc1,60.6% (active)
3,O=C(c1ccco1)N1c2ccccc2Sc2ccccc21,4.4%
4,COCC(C)NC(=O)c1cc(-c2cccc(OC)c2)on1 (stereo unspecified),-3.6%
5,O=C(O)c1c[nH]ccc1=O,-18.4%
6,CCOc1ccc(N(CC(=O)Nc2ccccc2C)S(=O)(=O)c2c(C)noc2C)cc1,65.3% (active)
7,CC(C)c1nc2oc3c(NCC4CCCO4)ncnc3c2c2c1CCC2 (stereo unspecified),114% (active)
8,Cc1ccc(-n2nnc3c(=O)n(Cc4ccccc4C)cnc32)cc1,0.5%
9,Cc1ccc(S(=O)(=O)N2CCN(C(=O)COC(=O)COc3ccccc3)CC2)cc1,7.4%
10,CCOCCOC(=O)c1[nH]c2c(c1C)C(=O)CC(c1ccc(N(C)C)cc1)C2 (stereo unspecified),-3.3%
11,CC(=O)N1CC=C2C(C#N)=C(N)C(C#N)(C#N)[C@H](c3ccoc3)[C@H]2C1,9.7%
12,CCOC(=O)N1CCN(C/C(C)=C/c2ccccc2)CC1,-6%
13,O=C(OC1CCOC1=O)c1ccc(S(=O)(=O)N2CCCCCC2)cc1 (stereo unspecified),-10.6%
14,CCOc1ccc(-c2nnc(SCC(=O)N(CC)CC)n2N)cc1,-5.3%
15,Cc1cccc(OCCc2nnc(N)s2)c1C,-15.8%
16,CC(C)Oc1ccc(NC(=O)Oc2ccccc2)cc1,4.8%
17,O=S(=O)(c1ccc2c(c1)nc1n2CCC1)N1CCOCC1,30.9%
18,CCOC(=O)C1CCCN(C(=O)CCC(=O)Nc2ccc3nc(N4CCOCC4)cc(C)c3c2)C1 (stereo unspecified),9.9%
19,COc1ccc(-c2c(C#N)c(SCc3c(C)noc3C)nc3c2C(=O)CC(C)(C)C3)cc1,-11%
20,CC12CCC(C(N)=O)(c3nc4ccccc4nc31)C2(C)C (stereo unspecified),-7.6%
21,COCCn1c(SCC(=O)Nc2nnc(C)s2)nnc1-c1cc2ccccc2cc1O,7.4%
22,Cc1onc(-c2ccccc2)c1C(=O)NCc1cccnc1,4.9%
23,CCOC(=O)c1cn2c3c(c(F)c(F)c(F)c3c1=O)SC(N1CCCC1)=N2,62.5% (active)
24,COc1ccc(CCNC(=O)Cn2c(=O)n(Cc3ccco3)c(=O)c3ccc(Cl)cc32)cc1OC,13.9%
25,Cc1nc2cc(C(=O)OCC(=O)N(CC(C)C)C3CCS(=O)(=O)C3)ccc2n1-c1ccccc1 (stereo unspecified),-10.3%
26,Cc1cccc(Cn2c(SCCN3CCOCC3)nc3c2c(=O)n(C)c(=O)n3C)c1,-7.8%

row,Compound,cytotoxicity
1,Fc1ccccc1CSc1ncnc2c1oc1ccccc12,5.1%
2,O=C1SC(SCc2ccccc2)=N/C1=C\c1ccco1,2.6%
3,CCN(CC)C(=O)CSc1ncnc2c1nnn2-c1ccc(OC)cc1,-17.1%
4,COc1ccc(Oc2cn[nH]c2-c2ccc(O)cc2O)cc1,9.4%
5,COc1cc(NC(=O)c2ccco2)c(OC)cc1NC(=O)c1cc(OC)c(OC)c(OC)c1,52.3% (active)
6,Cc1ccccc1-n1c(C)nnc1SCC(=O)N1CC(=O)Nc2ccccc21,4.2%
7,C(=N\n1cnnc1)/c1cccc(OCCOc2ccccc2)c1,2.1%
8,O=C(CCn1c(=O)oc2ccccc21)N1CCCCCC1,10.9%
9,CCCCNS(=O)(=O)c1ccc2nc(SCC(=O)c3ccc(C#N)cc3)[nH]c2c1,5.7%
10,Cn1nc(-c2ccc(Cl)cc2)c2cc(C(=O)NCCCN3CCCC3)sc21,69.7% (active)
11,O=C(CSc1ccc2nnc(-c3ccccc3)n2n1)N1CCN(c2ccccc2)CC1,-3.5%
12,O=C(Nc1ccc(Cc2ccncc2)cc1)C1CC1,-38.5%
13,c1ccc(-n2nnnc2SCCCSc2nc3ccccc3s2)cc1,5.8%
14,COc1ccc(C(=O)N2CCN(S(=O)(=O)c3ccc(C)cc3C)CC2)cc1OC,2.4%
15,COc1cccc(NC(=O)c2ccccc2-c2nc(-c3cccc(C)c3)no2)c1,24.8%
16,Cc1ccc(NC(=O)CS(=O)CC(=O)Nc2cccc(C)c2C)cc1F (stereo unspecified),-15.9%
17,COc1ccc(OC)c(-c2cc(C(=O)NCCCn3ccnc3)no2)c1,32.2%
18,CCN(c1ccccc1)c1cc(C)nc2nc(C)nn12,-20.9%
19,COc1ccc(-n2c3c(cc(C(=O)Nc4ccc5c(c4)C(=O)NC5=O)c2=O)C(=O)CCC3)cc1,58.8% (active)
20,COC(=O)c1[nH]c2c(c1C)C(=O)CC(c1cc(OC)ccc1OC)C2 (stereo unspecified),31.5%
21,Cc1cc(C)n(-c2nnc3n2N=C(c2ccccc2)CS3)n1,-0.3%
22,Cc1c(/C=N/n2cnnc2)c2ccccc2n1C,5.2%
23,CCOC(=O)CSc1nc(N)c(C#N)c(-c2ccc(OC)cc2)c1C#N,-6.1%
24,CCCCCCc1cc2cc(-c3nnc(-c4ccccc4O)o3)c(=O)oc2cc1O,62.7% (active)
25,Nc1nnc2c(n1)CCCC2,2.7%
26,Cc1ccc(S(=O)(=O)Cn2nnnc2C(CC(C)C)N2CCN(C(=O)c3ccco3)CC2)cc1 (stereo unspecified),4.4%

row,Compound,cytotoxicity
1,O=C(CCC1CCCCC1)N1CCN(Cc2ccc3c(c2)OCO3)CC1,-7.9%
2,CC1=CC(C)(C)Nc2ccc(C)cc21,-10.9%
3,CCC(CC)C(=O)Nc1cc(=O)n(C)c(=O)n1C,-10.5%
4,Cn1c(NCc2ccco2)nc2c1c(=O)n(Cc1ccc(Cl)c(Cl)c1)c(=O)n2C,8%
5,Cc1ccc(-c2nnn(CC(=O)N(c3ccccc3)C(C(=O)NC3CCCC3)c3ccco3)n2)o1 (stereo unspecified),-1%
6,NC1=NC(c2cn(-c3ccccc3)nc2-c2cccs2)n2c(nc3ccccc32)N1 (stereo unspecified),54.9% (active)
7,C=CCn1c(SCC(=O)NC2CCCCC2)nnc1-c1sc(N)nc1C,-10%
8,CCN(CC)C(=O)CSc1nc(C)cc(-c2cccs2)c1C#N,9.8%
9,Cn1cc(Cl)c(C(=O)N2CCN(c3ncccn3)CC2)n1,3.1%
10,Oc1c(CN2CCOCC2)cc(COCc2ccccc2)c2cccnc12,60.7% (active)
11,Cc1cc(Nc2ccccc2)n(-c2nc3ccccc3[nH]2)n1,4%
12,c1ccc(-c2ccc(-c3nc(-c4ccccn4)no3)cc2)cc1,-4.1%
13,Cc1nn(C)c(C)c1CNC(=O)c1nn2c(c1Cl)NC(c1cccs1)CC2C(F)(F)F (stereo unspecified),-0.2%
14,Cn1nnc(NC(=O)c2ccccc2F)n1,-4.8%
15,CCS(=O)(=O)N1Cc2ccccc2CC1C(=O)Nc1nc2ccccc2[nH]1 (stereo unspecified),6.5%
16,Cc1ccc(NC(=O)CN2C(=O)NC(Cc3ccccc3)C2=O)cc1 (stereo unspecified),-48.1%
17,COCCCn1c(-c2ccsc2)nc2c1c(=O)[nH]c(=O)n2Cc1ccccc1,-11%
18,O=C(Nc1nc(-c2cccs2)cs1)c1ccc(S(=O)(=O)N2CCCC2)cc1,6.2%
19,CCOC(=O)Cc1nnc(NC(=O)CSc2nnc3c4ccccc4n(C(C)C)c3n2)s1,-15%
20,COc1ccccc1NC(=O)CN1CCC(n2nnc3cc(F)ccc32)CC1,-8.8%
21,COc1ccc(C(=O)N(Cc2ccco2)Cc2cc3cc(C)ccc3[nH]c2=O)cc1OC,4.2%
22,Cc1ccc(C)c(C(=O)CSc2n[nH]c(C(C)C)n2)c1,-7.1%
23,O=C(O)C1C(c2ccccc2)C(C(=O)OCCCO)C1c1ccccc1 (stereo unspecified),4.7%
